Experimental findings from PubChem BioAssay (NCATS) are described below.

Molecules are shown by their SMILES. Activity calls are given as the source filed them. Calls follow the shape of the dose curve; as a rule, active = well fitted curve in the direction sought with a large enough effect; inconclusive = small, poorly fitted or top-dose-only effect, or effect the other way, or another doubt; inactive = no such curve, though single readings can be large or run the other way.

This assay in a line: Inducers of the Endoplasmic Reticulum Stress Response (ERSR) in human glioma: Validation (AID 504836). Also: 0% is about no effect. As to conditions: human glioma cells, ER stress response reporter; series mostly up to 38.3 µM; activation: at the top concentration. The source says:
Primary protein unfolding takes place for many diseases, including diabetes and hypoxia, , and triggers a reaction in the cells called ER stress response (ERSR). ). ERSR is designed as a repair mechanism, but ultimately leads to cell death via apoptosis if conditions triggering protein unfolding persist (1). The molecular clue to ERSR activation is the enhancement of the expression of key molecular chaperones, including the glucose regulated protein (GRP) 78. GRP78 is the main sensor for protein folding and the main actuator of the ERSR.
In a collaboration between the Southern Research Institute and the NIH Chemical Genomics Center, a cell based screen was developed that reliably uses GRP78 as a sensor to identify small molecules as inducers of ERSR. In resting conditions, GRP78 binds proteins and acts as a natural repressor. Once unfolded proteins are present in the ER, GRP78 releases some of the repressors and binds to the unfolded proteins. The release of the repressors executes the ERSR program. Using a human glioma cell line in a miniaturized, luminescent format, a high-throughput screen was developed to identify actuators of the ERSR.
(1) Soboloff, J. and S. A. Berger (2002). "Sustained ER Ca2+ depletion suppresses protein synthesis and induces activation-enhanced cell death in mast cells." J Biol Chem 277(16): 13812-20.
NIH Chemical Genomics Center [NCGC]
NIH Molecular Libraries Probe Centers Network [MLPCN]
Assay Submitter (PI): Maurizio Grimaldi, Southern Research Institute
Stable transfected human glioma cell line, U87-MG, are dispensed at density 1000 cells/well into Greiner white solid bottom 1536-well assay plates. Compounds are transferred via Kalypsys pin tool equipped with 1536-pin array (10nl slotted pins, V&P Scientific, San Diego, CA). The assay plates will be incubated for 16 hours and developed by adding appropriate quantities of the Promega Bright Glo reagent. The plates will be incubated at room temperature for 10 minutes prior to being transferred into a ViewLux high-throughput CCD imager (PerkinElmer), wherein end-point measurements of luminescence are acquired.
On to `O=C1N=C(O)CN1/N=C/c1ccc(-c2ccc([N+](=O)[O-])cc2)o1`, for which the “activation” value is 0.223% (inactive).

For the molecule `COC(=O)[C@H]1[C@H]2C[C@@H]3c4[nH]c5cc(OC)ccc5c4CCN3C[C@H]2C[C@@H](OC(=O)c2cc(OC)c(OC)c(OC)c2)[C@@H]1OC`, the “activation” value is -1.51% (inactive).

Take `Fc1ccc([C@@H]2CCNC[C@H]2COc2ccc3c(c2)OCO3)cc1`: the “activation” value was -1.25% (inactive).

`COc1cc2nc(N(C)CCCNC(=O)C3CCCO3)nc(N)c2cc1OC` (stereo not given): the “activation” value was -4.79% (inactive).

With `CNCC(O)c1ccc(O)cc1` (stereo not given), the “activation” value is -2.62% (inactive).

On to `c1ccc(C2CC2)c(OCC2=NCCN2)c1`, for which the “activation” value is -3.07% (inactive).

For the molecule `OCCN(CCO)c1nc(N2CCCCC2)c2nc(N(CCO)CCO)nc(N3CCCCC3)c2n1`, the “activation” value was -3.53% (inactive).

With `CC(=O)[C@H]1CC[C@H]2[C@@H]3CC[C@H]4C[C@H](O)CC[C@]4(C)[C@H]3C(=O)C[C@]12C`, the “activation” value is -3.06% (inactive).

For the molecule `CCN(CC)C(=S)SSC(=S)N(CC)CC`, the “activation” value is -11.4% (inactive).

Turning to `NC[C@H](O)c1ccc(O)c(O)c1`, the “activation” value is -3.09% (inactive).

Consider `COC(=O)C1=C(C)NC(C)=C(C(=O)OCCN(C)Cc2ccccc2)C1c1cccc([N+](=O)[O-])c1` (stereo not given), for which the “activation” value is -4.69% (inactive).

For `CN(C)CCCN1c2ccccc2Sc2ccc(Cl)cc21`, the “activation” value was 2.13% (inactive).

With `O=C1NCN(c2ccccc2)C12CCN(CC1COc3ccccc3O1)CC2` (stereo not given), the “activation” value was -1.07% (inactive).

Turning to `Cc1cn[nH]c1`, the “activation” value is -1.52% (inactive).

Consider `CC(COc1ccccc1)N(CCCl)Cc1ccccc1` (stereo not given), for which the “activation” value is -4.8% (inactive).

`O=C(CCCN1CCC(O)(c2ccc(Cl)cc2)CC1)c1ccc(F)cc1`: the “activation” value was 1.14% (inactive).

For the molecule `CN(C)CC/C=C1\c2ccccc2COc2ccccc21`, the “activation” value is 0.766% (inactive).

Turning to `N[C@@H]1CONC1=O`, the “activation” value is 0.346% (inactive).

Regarding `CCCN1CCC[C@@H]2Cc3[nH]ncc3C[C@H]21`, the molecule was classed as inactive.

As to `CCCCc1oc2ccccc2c1C(=O)c1cc(I)c(OCCN(CC)CC)c(I)c1`, the “activation” value is -1.55% (inactive).

Regarding `CN(C)CCC=C1c2ccccc2C=Cc2ccccc21`, the “activation” value is -3.4% (inactive).

For the molecule `COc1ccccc1OCCNCC(O)COc1cccc2[nH]c3ccccc3c12` (stereo not given), the “activation” value was -1.63% (inactive).

Consider `CCCN(CCC)CCc1cccc2c1CC(=O)N2`, for which the “activation” value was -0.323% (inactive).

As to `CSc1ccc2c(c1)N(CCC1CCCCN1C)c1ccccc1S2` (stereo not given), the “activation” value is -2.55% (inactive).

On to `CCCNCC(O)COc1ccccc1C(=O)CCc1ccccc1` (stereo not given), for which the “activation” value is 0.0419% (inactive).

As to `CCCC(C)(COC(N)=O)COC(=O)NC(C)C` (stereo not given), the “activation” value is -4.43% (inactive).

For the molecule `CC(C)NCC(O)COc1cccc2[nH]ccc12` (stereo not given), the “activation” value is -3.11% (inactive).

`CN1CCN(CCCN2c3ccccc3Sc3ccc(C(F)(F)F)cc32)CC1`: the “activation” value is -0.484% (inactive).

Turning to `NNCCc1ccccc1`, the “activation” value is -0.057% (inactive).

`NNc1nncc2ccccc12`: the “activation” value was -2.43% (inactive).

As to `CCCN1CCC[C@@H]2Cc3nc(N)ncc3C[C@H]21`, the “activation” value was -3.69% (inactive).

Regarding `COc1cc(Cc2cnc(N)nc2N)cc(OC)c1OC`, the “activation” value is -3.01% (inactive).

Turning to `CC1(C)NC(=O)N(c2ccc([N+](=O)[O-])c(C(F)(F)F)c2)C1=O`, the “activation” value is -5.72% (inactive).

Turning to `Cc1ccccc1C(OCCN(C)C)c1ccccc1` (stereo not given), the “activation” value was 0.754% (inactive).

For the molecule `CC[C@@H](CO)NC(=O)[C@@H]1C=C2c3cccc4[nH]cc(c34)C[C@H]2N(C)C1`, the “activation” value was -6.09% (inactive).

As to `CN/C(=C\[N+](=O)[O-])NCCSCc1ccc(CN(C)C)o1`, the “activation” value was 0.197% (inactive).

In the case of `CC(C)OC(=O)C(C)(C)Oc1ccc(C(=O)c2ccc(Cl)cc2)cc1`, the “activation” value was 1.96% (inactive).

With `CCCN1C[C@H](CSC)C[C@@H]2c3cccc4[nH]cc(c34)C[C@H]21`, the “activation” value is -0.831% (inactive).

Regarding `Cc1[nH]c(=O)c(C#N)cc1-c1ccncc1`, the “activation” value is -2.85% (inactive).

On to `CN1CC(=O)N/C1=N/C(=O)Nc1cccc(Cl)c1`, for which the “activation” value is -0.746% (inactive).
